# Measured values: the OligoGym collection
# Biological target: CEP55
# Assay: pooled miR-30 sensor sort-seq; sequence = guide strand
# Conditions: shRNA
# Note: reference of the scale not given here.
row,Sequence,sensor-assay potency score (higher = more potent)
1,TCTTTGTGAATACAACAGCTGA,-0.875
2,TTTCTTCATATTTTCTTCGAAA,-1.41
3,TAAATTGTGAACTTCTTTTTGG,-0.104
4,TTGATAAGCATTCTTCTCCTTC,0.207
5,TTTTCTTCGAAATTCACTCAGT,0.403

# Biological target: CETN1
# Assay: as above
# Conditions: shRNA
row,Sequence,sensor-assay potency score (higher = more potent)
1,TATTGAACTAGAGATATGGAAA,-1.01
2,ATTGAAGCTGATCTTCCCCGTG,-0.49
3,TTAGGTGCCACCTTTCTCTTTT,0.187
4,TCTTCTTTGGTGTCCTTCTCGG,-0.36
5,TTTCTCTTTTGGCCGGTGGAGG,-1.52
6,TTCTCGGACATCTTCTGCGTCA,-0.598
7,TTCAGGATTTCTTCTTTGGTGT,-0.547
8,TAGATCTAGACAAATTATGGGG,-0.0246
9,TTGCTTCTGATCCTCAGTGAGC,-1.03
10,TCATCGTCATCAAAGAGCCTGA,-0.321
11,AGCTTCGTCGATCATCTCCTGC,-1.15
12,ATCAGCTTCGTCGATCATCTCC,-0.374
13,TTCGTCGATCATCTCCTGCAGC,-0.572
14,TCTTGCTTCTGATCCTCAGTGA,0.681
15,TCATTGAAGCTGATCTTCCCCG,-0.662
16,TTCGCGTCGATGGTCCCACTTC,-0.957
17,TTTTTGAACGAGATCTTCCCGG,0.117
18,TTCCCGAACTTCTTGCTTCTGA,0.00399
19,AACTTCTTGCTTCTGATCCTCA,-0.468
20,ATCCCGATCAGCTTCGTCGATC,-1.43
21,TTTTGAACGAGATCTTCCCGGT,0.317
22,TTTGGTGTCCTTCTCGGACATC,-1.04
23,TTCTTCTTTGGTGTCCTTCTCG,0.166
24,TTGAAGCTGATCTTCCCCGTGC,0.267

# Biological target: CFHR1
# Assay: as above
# Conditions: shRNA
row,Sequence,sensor-assay potency score (higher = more potent)
1,TATATGAGCATTTTGTACTGTG,0.209
2,TACTCATCTGTCTCGACAGTAT,-0.805
3,TTACACACAAATTCAGCTGATT,-0.226
4,TTTACACACAAATTCAGCTGAT,0.481
5,TCTGTCTCGACAGTATATGAGC,-1.41
6,TAATTTGCACAGTATCACCTTC,0.283
7,TGAAATTAAGAACTGATTTAAT,-1.22
8,TTTCCCGTAGAATCTTTGCATT,-1.19
9,TTAAGAACTGATTTAATACTAA,-0.326
10,TTGCACAGTATCACCTTCCAGA,-0.325
